Bioassay records as filed in PubChem BioAssay.
proKLK7 act = activators of human kallikrein-7 zymogen. P49862. purified proKLK7, EDANS-DABCYL substrate fluorescence; 100% is mature enzyme control, 0% vehicle. activation, % at 7 µM. actives 0.9% (n = 370,000). AID 652039;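 active means activation above the mean of all tested compounds plus 3 SD, computed per campaign excluding outliers beyond control limits, cut at about 13% in these data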
PG9 binder = PG9 antibody binding by small molecule | TR-FRET gp120-PG9 antibody binding | inhibition, % at 6.7 µM | actives 0.43% (n = 360,000) | AID 624416; in the data active means inhibition above about 8.5%
PP5 inh = inhibitors of human protein phosphatase 5 (PP5); P53041; purified PP5c, OMFP substrate fluorescence; inhibition, % at 6.7 µM; actives 0.18% (n = 320,000); AID 1987;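 active means inhibition above the campaign's mean inhibition across all tested compounds plus 3 SD, cut at about 9.5% in these data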
JMJD2C inh = blocks human GASC-1 demethylase activity | Q9H3R0 | GST-JMJD2C(1-420) H3K9me3 demethylation, DELFIA europium | actives 0.069% (n = 330,000) | inhibition, % at 2.35 µM | AID 2099;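 active means more than half of a compound's replicate wells show inhibition beyond 50%, single wells judged on their own value; inconclusive means some, but no more than half, of replicates pass 50% inhibition; inactive means no replicate passes 50% inhibition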;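 further: signal counts dimethyl H3K9 product captured on neutravidin plate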
NR1D1 modulator = modulators of human Rev-erb alpha DNA binding; P20393; activity, % at 10 µM; Rev-erbα–FITC-DNA binding, fluorescence polarization, 90 min; AID 1259318; actives 0.79% (n = 370,000);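 active means activity above about 14%, limit read from the data; passing the limit was not always enough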
Target sequence (P20393 whole entry, looked up): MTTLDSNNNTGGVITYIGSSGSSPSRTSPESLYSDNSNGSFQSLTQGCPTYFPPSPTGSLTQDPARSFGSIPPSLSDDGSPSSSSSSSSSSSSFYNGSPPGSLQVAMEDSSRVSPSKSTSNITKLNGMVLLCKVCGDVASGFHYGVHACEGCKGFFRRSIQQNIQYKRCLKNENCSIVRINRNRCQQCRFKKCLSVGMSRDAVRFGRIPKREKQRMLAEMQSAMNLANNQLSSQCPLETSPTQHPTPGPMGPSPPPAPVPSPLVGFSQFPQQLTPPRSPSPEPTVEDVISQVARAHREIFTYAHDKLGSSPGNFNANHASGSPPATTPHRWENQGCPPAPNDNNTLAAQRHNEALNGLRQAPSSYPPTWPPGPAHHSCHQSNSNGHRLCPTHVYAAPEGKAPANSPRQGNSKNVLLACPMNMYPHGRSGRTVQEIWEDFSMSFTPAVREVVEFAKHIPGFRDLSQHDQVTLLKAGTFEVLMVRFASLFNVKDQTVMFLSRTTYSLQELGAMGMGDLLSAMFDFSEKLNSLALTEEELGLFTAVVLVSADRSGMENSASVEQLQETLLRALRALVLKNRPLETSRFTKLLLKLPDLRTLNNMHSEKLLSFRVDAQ
PP1 counter = blocks human PP1-alpha phosphatase, a PP5 counter-screen; P62136; purified PP1alpha, OMFP fluorescence; inhibition, % at 6.7 µM; actives 0.9% (n = 320,000); AID 2235;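 active means inhibition above the mean inhibition of all tested compounds plus 3 SD, computed separately for each screening campaign, cut at about 15% in these data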
PP1 confirm = human PP1 phosphatase inhibition, confirmation | shares compounds with PP1 counter | purified PP1alpha, OMFP substrate fluorescence | inhibition, % at 6.7 µM | actives 52% (n = 1,900);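 active means mean PP1 inhibition above a set limit taken from the earlier primary screen, cut at about 15% in these data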
PP5 inh counter = PP5 phosphatase inhibition, counter-screen for PP1 inhibitors. shares compounds with PP1 counter. purified PP5c, OMFP fluorescence. inhibition, % at 6.7 µM. actives 4% (n = 1,900). AID 2360;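 active means mean PP5 inhibition over triplicate wells above about 9.5% taken from the earlier PP1 screen, limit read from the data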
Hits are given with their value; – = inactive; ? = inconclusive; · = no result given. Shown are actives, neighbours in structure and some others; about 2.8% of the full set was active somewhere.

SMILES	proKLK7 act	PG9 binder	PP5 inh	JMJD2C inh	NR1D1 modulator	PP1 counter	PP1 confirm	PP5 inh counter
Cc1ccc(S(=O)(=O)c2nnn3c2nc(NC2CCN(Cc4ccccc4)CC2)c2ccccc23)cc1C	·	·	–	–	·	21	–	–
C#CCOCCOCCOCCNc1nc(N2CCN(C(=O)CCCCCCCCCCNC(=O)[C@H](CCCCN)n3cc(CCO)nn3)CC2)nc(N2CCN(C(=O)CCCCCCCCCCNC(=O)[C@H](CCCN=C(N)N)n3cc(C[C@@H](C)CC)nn3)CC2)n1	·	·	–	–	·	45	44	–
C[C@H]1CCC/C=C/C(=O)c2c(cc(O)c(Cl)c2O)CC(=O)O1	–	·	·	·	–	·	·	·
COc1cccc(N=Nc2c(=O)[nH]n3c(=O)c4c([nH]c23)CCC4)c1	–	–	–	–	–	20	16	–
CS(=O)(=O)N1CCC(C(=O)NCC2COc3ccccc3O2)CC1 (stereo not drawn)	–	·	·	·	–	·	·	·
O=C(OC12CCCN(C1)/C(=C/c1cccc(Cl)c1)C2)c1cccc(F)c1 (stereo not drawn)	–	·	·	·	–	·	·	·
COc1cccc(-c2cc(C(=O)NCCCn3ccnc3)c3ccccc3n2)c1	–	–	–	–	–	–	·	·
C=CCOc1ccc(C2NC(=S)NC(c3ccccc3)=C2C(C)=O)cc1OC (stereo not drawn)	–	–	–	–	–	–	·	·
CCCCNC(=O)NC1CCN(CC(=O)Nc2ccc3c(c2)OCCO3)CC1	–	·	·	·	–	·	·	·
COC(=O)N/N=C/c1cc(N=Nc2ccccc2Cl)ccc1O	–	–	–	–	–	19	25	–
O=C1CN(C(=O)NCC(=O)N[C@@H](C(=O)O)c2ccccc2)c2ccccc2N1	–	–	–	–	–	18	–	–
O=C(NNC(=O)c1ccccc1O)c1ccc(Br)cc1	–	–	–	–	–	–	·	·
COc1ccccc1/C=N/Nc1cc(C)nc(N2CCOCC2)n1	–	–	–	–	–	–	·	·
CC(C)N1C(=O)CSC1c1ccc(Br)cc1 (stereo not drawn)	–	–	–	–	–	87	–	–
Cc1ccccc1Nc1nnc(SCc2nc3ccccc3c(=O)[nH]2)s1	·	·	–	–	·	22	–	–
CCc1ccc2c(c1)C(NC(C)=O)C(=O)N2CCN1CCOCC1 (stereo not drawn)	–	–	–	–	–	41	36	–
CCC[C@@H](/C=C/C(=O)OC(C)(C)C)Sc1ccc(N)cc1	–	·	·	·	–	·	·	·
Cc1ccc(-c2cc(C(=O)NCCCn3ccnc3)c3cc(Br)ccc3n2)o1	·	·	–	·	·	32	–	–
CC(CCc1ccco1)NC(=O)CCc1nnc2ccc(NCc3ccc(Cl)cc3)nn12 (stereo not drawn)	–	–	–	–	–	22	17	–
CCOC(=O)c1sc2nc(N3CCCC3)c3c(c2c1N)CC(C)(C)OC3	–	–	–	–	–	–	·	·
COc1ccc2c(Cl)c(C(=O)N/N=C/c3ccncc3)sc2c1	–	–	–	–	–	40	48	–
COc1cc2c(cc1OC)C(c1c(-c3c(Cl)cccc3Cl)noc1C)=NCC2	–	–	·	·	–	·	·	·
COc1ccc(/C=C2/C(=O)N(c3nc4ccccc4s3)N=C2CSc2ccc(Cl)cc2)cc1	–	–	–	–	–	31	–	–
NC(=O)CC(NC(=O)Cc1ccc(Br)cc1)c1ccc(N2CCC(Cc3ccccc3)CC2)c([N+](=O)[O-])c1 (stereo not drawn)	–	–	–	–	–	23	–	–
C[C@@H]1CNCCN1c1ccc(N2CCS(=O)(=O)CC2)c(C#N)c1	–	–	·	·	–	·	·	·
SMILES	proKLK7 act	PG9 binder	PP5 inh	JMJD2C inh	NR1D1 modulator	PP1 counter	PP1 confirm	PP5 inh counter
O=C(Nc1nnc(-c2ccccc2)s1)c1ccccc1F	–	–	–	–	–	–	·	·
O=C1CCCc2oc3c(cc(NS(=O)(=O)c4ccc5c6c(cccc46)C(=O)N5)c4ccccc43)c21	26	–	–	–	–	20	–	–
O=C(O)c1cccc(NS(=O)(=O)c2ccc3c4c(cccc24)C(=O)N3)c1	–	–	–	–	–	–	·	·
C/C(C=NNC(=O)CSc1nnc(-c2ccccc2)n1-c1ccc(C)cc1)=C\c1ccco1	–	·	·	·	–	·	·	·
Cc1nn(CCc2nn[nH]n2)c2nc(-c3ccc(C4CCCCC4)cc3)cc(C(F)(F)F)c12	–	–	–	–	–	18	26	–
Cc1cc(N2CCOCC2)nc(N2CCOCC2)c1C#N	–	–	·	·	–	·	·	·
NC(=O)CC(NC(=O)Cc1ccc(Br)cc1)c1ccc(N2CCC(Br)CC2)c([N+](=O)[O-])c1 (stereo not drawn)	–	–	–	–	–	27	16	–
CCOc1cc(Br)cc(/C=N/NC(=O)c2cccnc2)c1O	–	–	–	–	–	22	19	–
CC(C)[C@H]1Cn2nnc(-c3ccccc3)c2Cn2c3ccccc3c(=O)n21	–	·	·	·	–	·	·	·
COc1ccc(C(=O)OCCN2CCN(C3CN(Cc4cn(Cc5cccc(F)c5)nn4)S(=O)(=O)C3)CC2)cc1OC (stereo not drawn)	–	·	·	·	–	·	·	·
COc1cc(Cn2c(N)c(C#N)c3nc4ccccc4nc32)cc(OC)c1	–	–	–	–	–	18	–	–
Cc1ccc(/C(O)=C2/C(=O)C(=O)N(c3ccccn3)C2c2cccc([N+](=O)[O-])c2)cc1 (stereo not drawn)	–	–	–	–	–	18	–	–
COC(=O)C1=C(C)N(Cc2ccccc2C(F)(F)F)C(=NCc2ccccc2C(F)(F)F)NC1c1cccc(C(F)(F)F)c1 (stereo not drawn)	–	–	·	·	–	·	·	·
CCOc1ccc(S(=O)(=O)NCc2ccc(OC)cc2)c2cccnc12	–	–	–	–	–	68	–	–
COc1cccc(CN(C)C(=O)[C@H]2O[C@@H](n3cnc4c(=O)[nH]c(N)nc43)[C@H](O)[C@@H]2O)c1	–	–	·	·	–	·	·	·
COc1ccc(CN2CCC(CNC(=O)Nc3ccc(C)c(F)c3)CC2)cc1	–	·	·	·	–	·	·	·
Cc1ccc(S(=O)(=O)NC[C@@H]2C[C@H](c3ccccc3)ON2S(=O)(=O)c2ccc(C)cc2)cc1	·	·	·	·	–	·	·	·
Cc1ccccc1CNC(=O)C1C2C=CC3(CN(Cc4ccccc4)C(=O)C13)O2 (stereo not drawn)	–	·	·	·	–	·	·	·
COc1ccc(C2C(C(=O)c3ccco3)=C(O)C(=O)N2CCc2ccccc2)cc1OC (stereo not drawn)	–	–	–	·	–	30	29	–
